High-throughput results as filed in PubChem.
FGF22 binding – binders of human FGF22 protein, primary screen, FGF22 synaptogenesis inhibitor project, biophysical, thermal shift, single point; Fibroblast growth factor 22 (Homo sapiens), Q9HCT0; recombinant FGF22 thermal shift, SYPRO orange fluorescence; percent of sucrose octasulfate shift, DMSO zero; activity (Tm shift, normalised), % at 9.99 µM; hit rate 1.5% among 340,000;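 active means mean Tm shift, scaled 0 neutral to 100 positive control, at about 1.3% or above, every replicate too, limit read from the data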
proKLK7 act – proKLK7 zymogen activators, primary screen, biochemical, fluorescence intensity; hit rate 0.9% among 370,000; Kallikrein-7 (Homo sapiens), P49862; purified proKLK7, EDANS-DABCYL substrate fluorescence; 100% is mature enzyme control, 0% vehicle; activation, % at 7 µM;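 active means activation above the mean of all tested compounds plus 3 SD, computed per campaign excluding outliers beyond control limits, cut at about 13% in these data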
Ecoli rRNA inh – reduced GFP signal of wild-type E. coli, primary screen, bacterial rRNA inhibitor project, GFP/RFP fluorescence, OD600, single point. E. coli WT GFP vs humanized-ribosome RFP mutants, 24 h; active compounds read low; DMSO median 0, no signal -100. hit rate 1.6% among 350,000. GFP signal change (wild-type ribosome), % (test concentration not listed);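 active means significant combined selectivity score with lowered wild-type GFP, culture density cut under 30%, mutant RFP and density less affected; inactive means any of these conditions unmet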
ADAM10 inh – human ADAM10 inhibitors, primary screen, biochemical, QFRET, HTS | Disintegrin and metalloproteinase domain-containing protein 10 (Homo sapiens), O14672 | recombinant ADAM10, EDANS/DABCYL FRET peptide cleavage, 3 h | inhibition, % at 7 µM | hit rate 0.62% among 370,000 | AID 720582, 2013;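 active means inhibition above a per-campaign cutoff equal to the mean of compounds falling between control-based bounds plus 3 SD, cut at about 20% in these data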;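 further: 0% = DMSO wells while the 100% control is not disclosed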
Target sequence (O14672 214-748 limits assumed): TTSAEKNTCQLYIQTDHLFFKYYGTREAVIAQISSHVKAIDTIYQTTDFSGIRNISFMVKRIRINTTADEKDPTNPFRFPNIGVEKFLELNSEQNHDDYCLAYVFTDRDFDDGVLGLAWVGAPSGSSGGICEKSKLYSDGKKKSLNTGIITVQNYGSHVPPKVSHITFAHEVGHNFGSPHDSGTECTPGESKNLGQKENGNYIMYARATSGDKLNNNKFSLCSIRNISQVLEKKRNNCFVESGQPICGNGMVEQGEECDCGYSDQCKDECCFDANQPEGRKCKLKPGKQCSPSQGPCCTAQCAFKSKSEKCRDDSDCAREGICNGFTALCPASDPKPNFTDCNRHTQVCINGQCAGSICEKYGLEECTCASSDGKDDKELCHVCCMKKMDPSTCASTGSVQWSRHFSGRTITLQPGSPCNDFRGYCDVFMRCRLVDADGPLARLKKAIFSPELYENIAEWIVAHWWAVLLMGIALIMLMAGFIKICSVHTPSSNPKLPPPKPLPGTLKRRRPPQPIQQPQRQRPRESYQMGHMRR
ADAM17 inh – ADAM17 inhibitors, primary screen, biochemical, QFRET; Disintegrin and metalloproteinase domain-containing protein 17 (Homo sapiens), P78536; recombinant ADAM17, EDANS/DABCYL FRET peptide cleavage; inhibition, % at 6.95 µM; hit rate 0.83% among 370,000; AID 720648, 2013;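 active means inhibition above the mean of compounds lying between control limits plus 3 SD, set per campaign, cut at about 8.5% in these data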;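 further: 0% = DMSO-only wells as the low control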
KLK7 act conf – proKLK7 zymogen activators, confirmation, biochemical, fluorescence intensity, triplicate. AID 686949, 2013. shares compounds with proKLK7 act. purified proKLK7, EDANS-DABCYL substrate fluorescence; scaled: vehicle 0, mature enzyme 100. activation, % at 7 µM. hit rate 68% among 3,200;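 active means activation, as change over the incubation, above the mean of all tested compounds plus 3 SD, cut at about 13% in these data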
EDANS interfere – EDANS-DABCYL substrate optical interference, artefact control for kallikrein-7 zymogen activator project, biochemical, fluorescence intensity, high throughput; shares compounds with proKLK7 act; no enzyme, 4 h; solvent 0%, active enzyme control 100%; activation, % at 7 µM; hit rate 80% among 3,200; AID 686952, 2013;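 active means activation above the all-compound mean plus 3 SD, ignoring values outside control-based bounds, cut at about 4.8% in these data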;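 further: value is the 4 h activation minus the activation read at time zero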
EDANS interf – EDANS fluorescence interference in dose response, no enzyme; AID 720493; EDANS-DABCYL peptide fluorescence interference; hit rate 20% among 250; EC50, µM; shares compounds with proKLK7 act;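 active means compounds that raise the fluorescence signal in this interference counterscreen, with EC50 at or below 10 µM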;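 further: intact quenched peptide substrate alone read at 355 nm excitation and 520 nm emission; signal is fluorescence gain from T0 to T4 after four hours at room temperature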
The depositor's hits bear a star; i = inactive; nt = not tested or not shown. An excerpt weighted towards active compounds, which were near 3.8% of everything screened.

SMILES	FGF22 binding	proKLK7 act	Ecoli rRNA inh	ADAM10 inh	ADAM17 inh	KLK7 act conf	EDANS interfere	others
Cc1c2ccccc2nc2c(F)c(NCCO)c(F)c(F)c12	nt	0	nt	-71	-17	nt	nt
Cc1ccc2nc3c(cc(C(N)=S)c(=N)n3CCCOC(C)C)c(=O)n2c1	0	14*	9	i	-366	3	3
O=C(O)c1cc2nccc(-c3ccco3)n2n1	0	18*	13	-243	-90	23*	22*
Cc1cccc(COC[C@H](Cc2ccccc2)N2CCN(C(=O)c3ccc(C(F)(F)F)cc3)CCC2=O)c1	1	0	-3	18	8	nt	nt
CCN(CC)C(=O)[C@H]1C[C@H](CC(=O)NC/C=C(\C)CCC=C(C)C)C(=O)N2CCc3c([nH]c4cc(-c5ccco5)ccc34)[C@]12C	0	19*	8	-213	-81	4	12*
C[C@@H]1CC=CC[C@@H](c2cccc(Cl)c2)NC(=O)[C@H](C)N(C)C(=O)c2ccccc2O1 (mixture of isomers)	nt	nt	-8	nt	nt	nt	nt
c1cc(Nc2ncnc3sc4c(c23)CCC4)ccn1	0	32*	18	i	-173	56*	64*
COc1ccc(CNC(=O)c2ccc3c(c2)N(C)CCS3)cc1	0	35*	-6	i	i	8	33*
COc1ccc2cc3cc(C(=O)NCc4ccccn4)oc3nc2c1	nt	42*	nt	i	i	-18	-4
COc1ccc(-c2nc3ccc(C(=O)NCC(OC)OC)cc3nc2-c2ccc(OC)c(OC)c2)cc1OC	0	9	8	-3	-4	nt	nt
C[C@H](O)C#Cc1ccc2c(c1)O[C@H](CN(C)Cc1ccc(-c3ccccc3)cc1)[C@H](C)CN([C@@H](C)CO)S2(=O)=O	-1	nt	-4	nt	nt	nt	nt
COC(=O)CNC(=O)CN1c2cccc3cccc(c23)S1(=O)=O	nt	23*	nt	-351	-122	17*	17*
CC(C)(C)CC(=O)Nc1ccc(-c2cn3cccnc3n2)cc1	0	74*	-7	i	i	66*	65*
CSC[C@H](NC(=O)COc1cc2c(c3oc(=O)c(C)c(C)c13)CCC(C)(C)O2)C(=O)O	-1	60*	-2	i	i	62*	70*
Cc1ccc(/C=C/c2nc3ccccc3[nH]2)o1	0	21*	27	-158	-55	31*	30*
CCCCNC(=O)c1cc2c(=O)n3cccc(C)c3nc2n(CCN2CCOCC2)c1=N	nt	16*	nt	i	i	6	10*
CC(=O)Cc1nsc(Nc2ccc(F)cc2)n1	0	0	2	1	-4	nt	nt
CC1CCCCC1NC(=O)CN1C(=O)c2cccc(N)c2C1=O (stereo unspecified)	0	34*	17	-344	-139	78*	70*
COc1ccccc1-c1coc2c(CN3CCN(C)CC3)c(O)ccc2c1=O	nt	80*	nt	i	i	73*	73*
CCOC(=O)c1ccc(NC(=O)Nc2ccc(OC)c(OC)c2)cc1	nt	0	nt	3	2	nt	nt
Cc1cc(OC(C)C(=O)NCc2ccccn2)c2c(C)cc(=O)oc2c1 (stereo unspecified)	0	14*	8	-425	-135	11	12*
CCN(C(=O)COC(=O)c1cc(-c2ccc(C)o2)nc2ccccc12)C1CCS(=O)(=O)C1 (stereo unspecified)	0	174*	14	-186	-64	202*	187*
CCCC(=O)Nc1cccc(-c2cn3cccnc3n2)c1	0	30*	-3	i	i	42*	45*
Cc1cc(=O)[nH]c(SCc2nc3ncccn3c2Br)n1	nt	29*	nt	i	-300	12	15*
CCCN=Cc1c(CCC)[nH]n(-c2nc3ccccc3s2)c1=O	nt	0	nt	0	-1	nt	nt
SMILES	FGF22 binding	proKLK7 act	Ecoli rRNA inh	ADAM10 inh	ADAM17 inh	KLK7 act conf	EDANS interfere	others
COCC(=O)Nc1ccc2c(c1)C(=O)N(C)[C@@H]1CC[C@H](CC(=O)NCc3ccccc3Cl)O[C@@H]1CO2	0	nt	1	nt	nt	nt	nt
C[C@@H]1CN([C@@H](C)CO)C(=O)c2cc(NC(=O)CCC(F)(F)F)ccc2O[C@@H](C)CCCCO[C@H]1CN(C)S(=O)(=O)c1ccccc1	0	nt	-1	nt	nt	nt	nt
CO[C@@H]1CN(C)C(=O)c2ccc(NC(=O)c3cccc(F)c3)cc2OC[C@@H](C)N(C)C[C@@H]1C	0	nt	0	nt	nt	nt	nt
COc1cccc(CNC(=O)[C@H]2[C@H](CO)[C@H]3Cn4c(ccc(-c5ccncc5)c4=O)[C@@H]2N3C(C)=O)c1	0	nt	6	nt	nt	nt	nt
CCC(=O)Oc1ccc2c(c1)O/C(=C\c1ccco1)C2=O	0	51*	11	-78	-27	478*	467*
Cc1noc(C)c1S(=O)(=O)Nc1ccc2c(c1)CC(=O)N([C@@H](C)CO)C[C@@H](C)[C@H](CN(C)S(=O)(=O)c1cn(C)cn1)O2	0	nt	0	nt	nt	nt	nt
O=C(Cc1ccccn1)N1CC(=O)N2[C@@H](CO)[C@H](c3ccc(C#CC4CCCCC4)cc3)[C@@H]2C1	nt	nt	4	nt	nt	nt	nt
O=C1NCCCOCc2cn(nn2)CC[C@H]1Cc1ccc(-c2ccccc2)cc1	nt	nt	-1	nt	nt	nt	nt
C#Cc1ccc([C@H]2C=C(C(=O)NC3CC3)O[C@@H](OCc3ccc(CO)cc3)C2)cc1	0	nt	nt	nt	nt	nt	nt
CCN(CC)Cc1c(O)ccc2cc(-c3nc4ccccc4n3C)c(=O)oc12	0	52*	6	i	i	73*	76*
O=C1C(=O)N(Cc2ccncc2)C(c2cccc(O)c2)/C1=C(\O)c1ccc2c(c1)OCCO2 (stereo unspecified)	0	15*	0	-1	5	6	7.4*
O=C1N[C@H](Cc2ccccc2)COCc2cn(nn2)CC[C@@H]1Cc1ccc(Cl)cc1	nt	nt	-2	nt	nt	nt	nt
COc1cc2ccc(=O)oc2c(O)c1OCC=C(C)C	nt	148*	-21*	-134	-50	152*	151*
CC(=O)c1sc(NC(=O)c2ccc(C(C)(C)C)cc2)nc1C	41	0	5	-3	0	nt	nt
C[C@H]1CCCCO[C@@H](CN(C)C(=O)Nc2ccc(F)cc2)[C@@H](C)CN([C@@H](C)CO)C(=O)c2cc(NS(C)(=O)=O)ccc2O1	0	nt	2	nt	nt	nt	nt
